Compound activity: PubChem, Corson Lab, School of Medicine, Indiana University
FECH block = inhibitors of human ferrochelatase, primary screen, biochemical, purified FECH, Ni-mesoporphyrin absorbance. Ferrochelatase, mitochondrial (Homo sapiens), P22830. calls only at 10 µM (by protocol). AID 1671448, 2021. Ni-mesoporphyrin absorbance 550 nm. 3.3% of 20,000 active;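 active = enzyme reaction rate more than 3 SD below the solvent-only control wells on the same plate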;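 also: lower slope than DMSO wells means FECH inhibition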
Target sequence (P22830 whole entry, looked up): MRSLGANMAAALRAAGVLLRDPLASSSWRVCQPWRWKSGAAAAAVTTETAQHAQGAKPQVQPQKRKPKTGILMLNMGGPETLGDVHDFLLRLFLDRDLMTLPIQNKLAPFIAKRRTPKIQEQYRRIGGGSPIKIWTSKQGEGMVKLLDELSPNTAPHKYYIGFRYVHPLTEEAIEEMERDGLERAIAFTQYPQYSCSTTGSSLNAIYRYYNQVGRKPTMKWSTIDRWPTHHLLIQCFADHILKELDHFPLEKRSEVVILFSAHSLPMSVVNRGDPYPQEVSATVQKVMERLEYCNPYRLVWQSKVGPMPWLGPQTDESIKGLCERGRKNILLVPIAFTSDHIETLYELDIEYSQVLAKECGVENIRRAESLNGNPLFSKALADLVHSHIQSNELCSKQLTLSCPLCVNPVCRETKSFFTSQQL
Calls only; i = inactive; + = active, no number. The full list was thinned out, with hits kept by preference.

SMILES	FECH block
CC(C)(C)CNC(=O)c1[nH]cnc1C(=O)NC1CCCCC1	i
CCn1c(=O)n(Cc2ccncc2)c(=O)c2cnc(-c3ccc(OC)cc3)nc21	+
CCc1nc2nc3c(c(=O)n2[nH]1)CCC3	i
O=C(Nc1nc2n(n1)C(c1ccc(Cl)cc1)C=C(c1ccc(Cl)cc1)N2)c1cccnc1 (configuration not stated)	+
Cc1ccc(C)c(OCCNC2CCCNC2)c1 (configuration not stated)	i
NC(=O)C1(N2CCCCC2)CCN(c2ncnc3sc4c(c23)CCNC4)CC1	i
CN1CCN(C(=O)CN2c3ccc(Br)cc3-c3ccccc3S2(=O)=O)CC1	+
Cn1c(=O)c2c(-c3cccc(Cl)c3)c(NCCc3ccccc3)oc2n(C)c1=O	i
CCCc1cc(Sc2ccc(NC(=O)Nc3cccc(OC)c3)cc2)n2ncnc2n1	+
COc1ccc(N2CCN(CCCNC(=O)c3cccn3-c3nnc(N4CCCCC4)s3)CC2)cc1	i
O=C(NCC1CCCO1)C1CCN(c2ccc(-c3cccs3)nn2)CC1 (configuration not stated)	i
CC(C)NC(=O)CN1c2ccc(Br)cc2-c2ccccc2S1(=O)=O	+
CCCCOC(=O)c1ccc(NC(=O)CN2c3ccc(F)cc3-c3ccccc3S2(=O)=O)cc1	+
CSCCC1CC(=O)Nc2c1c(C(C)C)nn2-c1ccccc1 (configuration not stated)	i
CCN(c1nc2nc(C)c(Cl)c(C)n2n1)S(=O)(=O)c1ccccc1	i
CCCN(C(=O)CNC)[C@@H]1CCCC[C@H]1O	i
COc1ccc(C)cc1NC(=O)CN1c2ccc(Br)cc2-c2ccccc2S1(=O)=O	+
O=c1c(NCc2ccccc2Cl)c(-c2ccc3c(c2)CCCC3)c1=O	i
O=c1c2c(nc3nc(CNc4ccccc4F)[nH]n13)CCC2	i
Cc1ccc(C2=CC(c3c(F)cccc3Cl)n3nc(NS(=O)(=O)c4ccccc4)nc3N2)cc1 (configuration not stated)	i
COc1ccc(NC(=O)NCCc2nc3cccnc3n2C2CCCCC2)c(OC)c1	i
COc1ccccc1CNC(=O)c1nc[nH]c1C(=O)N1CCC(O)(c2ccc(Cl)cc2)CC1	+
COc1cccc(-c2cc(N3CCN(C(=O)Nc4cc(OC)ccc4OC)CC3)ncn2)c1	i
O=c1c2c(nc3nc(CNc4ccc(Br)cc4)[nH]n13)CCC2	+
O=C(CN1CCCN(Cc2ccc(Cl)cc2)S1(=O)=O)Nc1cccc(Cl)c1	+
SMILES	FECH block
Cc1ccc(CN2CCN(CC(=O)Nc3cccc(Cl)c3C)S2(=O)=O)cc1	i
Cc1ccc(NCc2cc(=O)n3[nH]c(-c4ccccc4C)nc3n2)cc1Cl	i
CN1CCN(CCC(F)(F)F)CC12CCN(C(=O)CC1CCCC1)CC2	i
CCc1c(C)nc2ncnn2c1Sc1ccc(NC(=O)Nc2cc(Cl)ccc2C)cc1	i
O=C(CN1CCN(Cc2ccc(F)cc2Cl)S1(=O)=O)Nc1ccc(F)c(Cl)c1	i
O=S(=O)(NCc1ccccc1)NCc1ccccn1	i
COCC1=NC2(CCN(C(=O)NCCc3ccccc3F)CC2)C(=O)N1	i
O=C(Cc1ccccc1Cl)NCCn1c(C(F)(F)F)nc2cccnc21	i
CC(C)n1c(CNS(=O)(=O)c2ccccc2F)nc2cccnc21	i
CCCc1cc(Sc2ccc(NC(=O)Nc3ccc(Cl)cc3)cc2)n2ncnc2n1	i
CCc1cc(NCc2cncn2CC)nc(N2CCOCC2)n1	i
CCn1ccnc1-c1c(-c2ccccc2)ncn1CCN1CCCCC1CO (configuration not stated)	i
CC1Cc2cc(CNC(=O)c3cc(C(C)C)nn3C)ccc2O1 (configuration not stated)	i
O=S(=O)(NCCn1c(C(F)(F)F)nc2cccnc21)c1ccccc1Cl	i
CCOC(=O)c1ccc(NC(=O)CN2CCN(Cc3ccc(F)cc3Cl)S2(=O)=O)cc1	i
COc1ccc(Nc2cc(C)nc(Nc3ccc(NC(=O)c4cc(Cl)ccc4OC)cc3)n2)cc1	i
CC(C)c1ccc2c(c1)-c1ccccc1S(=O)(=O)N2CC(=O)N1CC(=O)Nc2ccccc21	i
Cc1ccc(S(=O)(=O)N2CCc3cc(C(=O)Nc4ccc(S(N)(=O)=O)cc4)ccc32)cc1	i
CC(C)NC(=O)c1nc[nH]c1C(=O)NC1CCCC1	i
CC(C)C(=O)Nc1nc2n(n1)C(c1c(F)cccc1Cl)C=C(c1ccccc1)N2 (configuration not stated)	+
CCN(CCc1nc2ccc(C)cc2[nH]1)C(=O)c1cnn2cc(CCO)cnc12	i
CCOC(=O)c1ccccc1NC(=O)CN1CCN(Cc2ccc(F)cc2Cl)S1(=O)=O	+
Cc1ccc(OCC(=O)N2CCC3(CC2)N=C(c2ccccc2)NC3=O)cc1	i
O=C(CN1c2ccc(Br)cc2-c2ccccc2S1(=O)=O)N1CCc2ccccc2C1	i
Cc1nc(NC2(c3cc(F)ccc3F)CC2)c2cnn(C)c2n1	i
SMILES	FECH block
COc1ccccc1NC(=O)Nc1nc(CC(=O)Nc2ccc(Br)cc2)cs1	i
Cc1cccc(C)c1NCc1cc(=O)n2[nH]c(NCc3ccc(F)cc3)nc2n1	i
COc1ccccc1CNC(=O)c1[nH]cnc1C(=O)NCCc1c[nH]c2ccccc12	i
CC(=O)NCCNC(=O)c1nc[nH]c1C(=O)NCC(C)C	i
CCc1c(C)nc2ncnn2c1Sc1ccc(NC(=O)Cc2cccc(F)c2)cc1	i
COc1ccc(S(=O)(=O)N2CCC(n3c(C(F)(F)F)nc4cccnc43)CC2)cc1Cl	i
CCS(=O)(=O)N1CCN(c2cc(-c3ccc(C)cc3)ncn2)CC1	i
Fc1cccc(F)c1Cn1ccnc1-c1cccc2c1OCO2	i
COc1ccc(NC(=O)CN2CCCN(Cc3ccc(C)cc3)S2(=O)=O)c(OC)c1	i
CN1CCC2(CC1)CN(Cc1ccc(C3CCCCO3)o1)CCCN2C (configuration not stated)	i
O=C(Nc1nc2n(n1)C(c1ccc(F)cc1)C=C(c1ccc(Cl)cc1)N2)c1ccccc1 (configuration not stated)	i
O=C(NC(CO)c1cccnc1)c1cc(Cn2ccc3ccccc32)[nH]n1 (configuration not stated)	i
CCc1ccccc1NC(=O)N1CCN(c2cc(-c3cccc(OC)c3)ncn2)CC1	i
COc1ccccc1CNC(=O)CN1c2ccc(Br)cc2-c2ccccc2S1(=O)=O	i
Cc1ccc(NC(=O)CN2CCN(Cc3ccccc3)S2(=O)=O)cc1C	i
O=C(NC1CCCCC1)c1nc[nH]c1C(=O)NCc1cccc(C(F)(F)F)c1	+
O=S(=O)(c1ccc(Br)cc1)N1CCN(c2cc(-c3ccc(F)cc3)ncn2)CC1	i
CC(=O)N1CCn2nc(C(=O)NCC3(c4ccccc4)CCOCC3)cc2C1	i
c1ccc(Cc2nc(-c3cccc(Cn4cccn4)c3)n[nH]2)cc1	i
CN(CCO)c1nc(Nc2ccc(Cl)cc2)c2cnn(-c3ccccc3)c2n1	+
CC(=O)Nc1c2n(c3ccc(F)cc13)CC(C)(C(=O)NC1CCCCC1)N(C(C)C)C2=O (configuration not stated)	i
